In all, about 5,500 compounds went through this assay and about 2,000 (36%) were called active. Another 18% or so got no clear call; they are omitted. Cut-off read from the data, not from the text of the source: active = normalized growth mostly below about 0.91 (no sharp cut-off); inconclusive = no clear call, values can overlap the other calls; inactive = mostly above about 0.92. Some of the results follow.
Experiment: chemical genetic growth profiling, strain panel (AID 1159580);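 note: tested at 20 µM; growth read once vehicle control cultures reached saturation at 30 °C; 1 = growth at the plate median or of vehicle wells; lower values mean less growth of the strain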
Settings: S. cerevisiae deletion strains, growth OD

Measured: normalized growth

CC(CC(=O)C(O)C(C)(C)O)C1C(=O)CC2(C)C3=CCC4C(C)(C)C(OC5OCC(O)C(O)C5O)CCC45CC35C(O)CC12C (configuration not stated)
inactive: locus YAL021C, strain ccr4, stronger effect = lower value 1.01 | locus YAL026C, strain drs2, stronger effect = lower value 1.01 | locus YAL030W, strain snc1, stronger effect = lower value 1.01 | locus YBL061C, strain skt5, stronger effect = lower value 1.01 | locus YBR009C, strain hhf1, stronger effect = lower value 1.01 | locus YBR023C, strain chs3, stronger effect = lower value 1.02 | locus YBR171W, strain sec66, stronger effect = lower value 1.03 | locus YBR231C, strain swc5, stronger effect = lower value 1.01 | locus YBR279W, strain paf1, stronger effect = lower value 1.02 | locus YCL011C, strain gbp2, stronger effect = lower value 1.01 | locus YCL016C, strain dcc1, stronger effect = lower value 1.01 | locus YCL061C, strain MRC1, stronger effect = lower value 1.01 | locus YCL069W, strain vba3, stronger effect = lower value 1 | locus YCR088W, strain abp1, stronger effect = lower value 1.02 | locus YDL005C, strain med2, stronger effect = lower value 1.01 | locus YDL040C, strain nat1, stronger effect = lower value 1.02 | locus YDR001C, strain nth1, stronger effect = lower value 1.01 | locus YDR069C, strain doa4, stronger effect = lower value 1.01 | locus YDR137W, strain rgp1, stronger effect = lower value 0.974 | locus YDR159W, strain sac3, stronger effect = lower value 1.02 | locus YDR195W, strain ref2 0.987 | locus YDR297W, strain sur2, stronger effect = lower value 1.01 | locus YDR334W, strain swr1, stronger effect = lower value 1.02 | locus YDR335W, strain msn5, stronger effect = lower value 1.02 | locus YDR392W, strain spt3, stronger effect = lower value 1.04 | locus YEL003W, strain gim4, stronger effect = lower value 1.01 | locus YEL037C, strain rad23, stronger effect = lower value 1.07 | locus YEL061C, strain CIN8 (second series), stronger effect = lower value 1.01 | locus YER015W, strain faa2, stronger effect = lower value 1.01 | locus YER016W, strain bim1, stronger effect = lower value 1.02 | locus YER111C, strain swi4, stronger effect = lower value 1.01 | locus YER155C, strain BEM2 (second series), stronger effect = lower value 1.02 | locus YFR010W, strain ubp6, stronger effect = lower value 1.01 | locus YGL167C, strain pmr1, stronger effect = lower value 1.01 | locus YGL173C, strain kem1, stronger effect = lower value 1.03 | locus YGL227W, strain vid30, stronger effect = lower value 1.01 | locus YGL240W, strain doc1, stronger effect = lower value 1.01 | locus YGL253W, strain hxk2, stronger effect = lower value 1.02 | locus YHR013C, strain ard1, stronger effect = lower value 1.02 | locus YHR027C, strain rpn1, stronger effect = lower value 1.01 | locus YHR142W, strain chs7, stronger effect = lower value 1 | locus YJL092W, strain hpr5, stronger effect = lower value 1.02 | locus YJL095W, strain BCK1 (second series), stronger effect = lower value 1.01 | locus YJL115W, strain asf1, stronger effect = lower value 1.01 | locus YJL129C, strain trk1, stronger effect = lower value 1.02 | locus YJL154C, strain vps35, stronger effect = lower value 1.02 | locus YJL164C, strain tpk1, stronger effect = lower value 1.03 | locus YJL166W, strain qcr8, stronger effect = lower value 1.01 | locus YJL187C, strain SWE1, stronger effect = lower value 1.01 | locus YKL160W, strain elf1, stronger effect = lower value 1.01 | locus YKR026C, strain gcn3, stronger effect = lower value 1.02 | locus YKR091W, strain srl3, stronger effect = lower value 1.02 | locus YLL001W, strain dnm1, stronger effect = lower value 1.03 | locus YLL026W, stronger effect = lower value 1.02 | locus YLL041C, strain sdh2, stronger effect = lower value 1.01 | locus YLR027C, strain aat2, stronger effect = lower value 1 | locus YLR221C, strain rsa3, stronger effect = lower value 1.01 | locus YLR258W, strain gsy2, stronger effect = lower value 1.02 | locus YLR262C, strain YPT6 (second series), stronger effect = lower value 1.02 | locus YLR320W, strain mms22, stronger effect = lower value 1.03 | locus YLR342W, strain FKS1, stronger effect = lower value 1.01 | locus YLR357W, strain rsc2, stronger effect = lower value 1.02 | locus YLR370C, strain arc18, stronger effect = lower value 0.995 | locus YLR384C, strain iki3, stronger effect = lower value 1.01 | locus YML120C, strain ndi1, stronger effect = lower value 1.02 | locus YMR058W, strain fet3, stronger effect = lower value 1.01 | locus YMR125W, strain sto1, stronger effect = lower value 1.03 | locus YMR129W, stronger effect = lower value 1.01 | locus YMR205C, strain PFK2, stronger effect = lower value 1.02 | locus YMR231W, strain pep5, stronger effect = lower value 1 | locus YNL071W, strain lat1, stronger effect = lower value 1.01 | locus YNL209W, strain ssb2, stronger effect = lower value 1.01 | locus YNL248C, strain rpa49, stronger effect = lower value 1.01 | locus YNL322C, strain KRE1 (second series), stronger effect = lower value 1.01 | locus YNR049C, strain mso1, stronger effect = lower value 1.02 | locus YOR001W, strain rrp6, stronger effect = lower value 1.01 | locus YOR070C, strain gyp1, stronger effect = lower value 1.01 | locus YOR080W, strain dia2, stronger effect = lower value 1.02 | locus YOR083W, strain WHI5, stronger effect = lower value 1.02 | locus YOR106W, strain vam3, stronger effect = lower value 1 | locus YOR265W, strain rbl2, stronger effect = lower value 1.01 | locus YOR270C, strain vph1, stronger effect = lower value 1.02 | locus YOR290C, strain snf2, stronger effect = lower value 1.02 | locus YPL051W, strain arl3, stronger effect = lower value 1.01 | locus YPL078C, strain atp4, stronger effect = lower value 1.02 | locus YPL106C, strain sse1, stronger effect = lower value 1 | locus YPL240C, strain hsp82, stronger effect = lower value 1.02

— PubChem BioAssay AID1159580 (chemical genetic matrix, 2015)
